Compound activity deposited in PubChem by National Center for Advancing Translational Sciences (NCATS).
Pf growth 96h = P. falciparum growth inhibition at 96 hours; P. falciparum luciferase reporter growth, 96 h; Potency, µM (series often up to 28.7 µM), for inactives: top-dose activity change, negative = inhibition, most hits filed as inhibitors; 6.9% of 320,000 active; AID 504834; further: on the % scale 0 is the no-effect control and ±100 the full control effect
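Luminescence readout: decreased luciferase signal marks inhibited growth of reporter-expressing P. falciparum in infected red cells (2% hematocrit, 0.05% parasitemia final), exposed to compound two generations (96 h, 37 C, 5% CO2).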
Pf growth 48h = P. falciparum growth inhibition at 48 hours (one generation); AID 504832; 5.9% of 310,000 active; Potency, µM (titrated, usually from 28.7 µM), for inactives: at the top dose activity change, negative = inhibition, usual class: inhibitors; P. falciparum luciferase growth in erythrocytes, 48 h; further: on the % scale 0 is the no-effect control and ±100 the full control effect
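In quantitative HTS format, infected erythrocytes bearing luciferase-reporter parasites were treated for a single generation at 37 C. Luminescence after adding detection reagent served as the growth measure.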
AMA1-RON2 inh = disrupts binding of P. falciparum AMA1 to RON2. AlphaScreen AMA1-biotinylated RON2 peptide binding. Potency, µM (doses to about 58.2 µM), inactives show at the top dose activity change, negative = inhibition, hits mostly inhibitors. 0.2% of 360,000 active. AID 720542;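 further: 0% = vehicle wells and -100% = peptide control; nearly all actives have a fitted effect of over 45% in size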
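AMA1 (3D7) with his tag at 25 nM final met compounds first, then biotinylated RON2 peptide at 25 nM; detection used donor plus acceptor beads, 10 µg/mL apiece, read by AlphaScreen after 30 min at room temperature.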
NS1 function inh = influenza NS1 inhibition; AID 2326; Potency, µM (doses to about 46.1 µM), for the others: at the top dose activity, positive = more growth; 0.4% of 270,000 active; calls by dose curve; further: actives are rising curves; nearly all actives have a fitted effect of over 50% in size
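In this qHTS, NS1 from influenza A is expressed in budding yeast, where it slows growth. Cells are switched from glucose to 2% galactose medium (pH 6.0, -URA), treated with compound, and growth recovery is read at OD600.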
HCV inhibitor = inhibitors of hepatitis C virus infection; 3.4% of 340,000 active; Potency, µM (highest dose often 41.8 µM), for inactives: at the top dose activity change, negative = inhibition, most hits filed as inhibitors; Huh7.5.1 HCVcc-Cre infection, luciferase reporter, 44 h; AID 651820; further: on the % scale 0 is the no-effect control and ±100 the full control effect
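Whole-lifecycle infectious HCVcc-Cre system; cells 1,000/well, compound then virus (~0.5 moi) added 4 h after plating, 44 h culture. Luciferase read 15 sec following 15 min substrate incubation, room temp.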
SARS PLpro yeast = blocks SARS-CoV papain-like protease in a yeast assay; S. cerevisiae expressing SARS-CoV PLpro, growth rescue; AID 485353; Potency, µM (highest dose often 32.9 µM), for inactives: at the highest dose activity, positive = growth rescue, most hits filed as activators; 0.19% of 330,000 active; calls by dose curve; further: 0% is about no effect; nearly all actives have a fitted effect of over 55% in size
* marks the source's active call; other numbers are inactive results; [ ] = dose if it differs, or a comment. Only some compounds are listed: those with a hit (about 12% of all), similar ones and a draw of the others. Unless noted, the call rests on the fitted dose curve; in most records, active means well fitted curve in the direction sought with a large enough effect; inconclusive means small, poorly fitted or top-dose-only effect, or another doubt; inactive means no such curve, though single readings can be large; an effect the other way counts as inactive or inconclusive. Potency means the concentration at half of the fitted maximal effect.

COc1c(-c2ccc([N+](=O)[O-])cc2[N+](=O)[O-])c(=O)n(C)c(=O)n1C was read as Pf growth 96h 4%, Pf growth 48h -11%, AMA1-RON2 inh 24%, NS1 function inh 6%, HCV inhibitor 1% and SARS PLpro yeast 1%.
Screening CCc1ccc(NC(=O)c2cnn3ccccc23)cc1 returned Pf growth 96h 1.2µM*, AMA1-RON2 inh 0%, NS1 function inh -11%, HCV inhibitor 1% and SARS PLpro yeast -6%.
CCN1C(=O)[C@@H]2[C@@H](c3ccc(-c4ccc(C(C)=O)cc4)c(OC)c3)N3CCC[C@@]3(C(=O)OC)[C@@H]2C1=O was read as Pf growth 96h 6.6µM*, Pf growth 48h 10µM*, AMA1-RON2 inh -17%, HCV inhibitor -6% and SARS PLpro yeast -3%.
`C[C@H](CO)N1C[C@H](C)[C@@H](CN(C)S(C)(=O)=O)Oc2c(NC(=O)C3CC3)cccc2C1=O` gave AMA1-RON2 inh -1%, HCV inhibitor -2% and SARS PLpro yeast 0%.
For c1ccc2c(c1)ccc1nnnn12 the results were AMA1-RON2 inh 12% and HCV inhibitor 19%.
O=C(c1ccccc1)N(Cc1nc2ccccc2c(=O)[nH]1)C1CCCCC1 was read as Pf growth 96h -12%, Pf growth 48h -12%, AMA1-RON2 inh 2%, NS1 function inh -4%, HCV inhibitor 9% and SARS PLpro yeast 1%.
COc1cccc(CNS(=O)(=O)c2ccccc2Br)c1OC was read as AMA1-RON2 inh 5% and HCV inhibitor -29%.
For COCCNC(=O)c1cccc(OC2CCN(Cc3ccc(OC(F)F)cc3)CC2)c1 the results were Pf growth 96h 0%, Pf growth 48h -3%, AMA1-RON2 inh -8%, NS1 function inh -5%, HCV inhibitor 7.1µM* and SARS PLpro yeast 2%.
Cc1nn(-c2ccc(F)cc2)c(Cl)c1C(=O)NCC1CCCO1 (stereo unspecified) was read as Pf growth 96h inconclusive, Pf growth 48h -24%, AMA1-RON2 inh 0%, HCV inhibitor 7% and SARS PLpro yeast -1%.
`CC1(C)[C@@H](OC(=O)CCC(=O)O)CC[C@@]2(C)[C@H]1CC[C@@]1(C)[C@H]2C(=O)C=C2[C@H]3C[C@](C)(C(=O)O)CC[C@]3(C)CC[C@@]21C` gave Pf growth 96h 0%[12.8 µM] and Pf growth 48h 4%[12.8 µM].
For CCOC(=O)C(C)Sc1nc2c(c(=O)[nH]c(=O)n2C)n1Cc1ccc(Cl)cc1 (stereo unspecified) the results were Pf growth 96h inconclusive, Pf growth 48h inconclusive, AMA1-RON2 inh -11%, NS1 function inh 0%, HCV inhibitor 2.8µM* and SARS PLpro yeast 2%.
CC(CN1CCN(C)CC1)OC(=O)c1ccc(Cl)cc1 (stereo unspecified) was read as Pf growth 96h inconclusive, Pf growth 48h -18%, AMA1-RON2 inh -1%, NS1 function inh 0%, HCV inhibitor inconclusive and SARS PLpro yeast 8%.
Screening Cc1ncc(CN2CCC(C(=O)Nc3ccc(-n4cccn4)cc3)CC2)s1 returned Pf growth 96h 9%, Pf growth 48h 1µM*, AMA1-RON2 inh 6%, NS1 function inh 9%, HCV inhibitor -14% and SARS PLpro yeast 16%.
COc1ccc(NC(=O)Cc2ccc(C)c(C)c2)cc1S(=O)(=O)N1CCCCC1 was read as AMA1-RON2 inh 10%, HCV inhibitor inconclusive and SARS PLpro yeast 8%.
`Cc1ccc(CN2CCN(CC(=O)NCCCN3CCN(c4ccc(F)cc4)CC3)C2=O)cc1` gave Pf growth 96h inconclusive, Pf growth 48h inconclusive, AMA1-RON2 inh -5%, NS1 function inh 18%, HCV inhibitor 8.9µM* and SARS PLpro yeast 3%.
O=C(NC1CCCCCCC1)c1ccc(F)c(S(=O)(=O)N2CCOCC2)c1 was read as Pf growth 96h inconclusive, Pf growth 48h inconclusive, AMA1-RON2 inh 7%, HCV inhibitor inconclusive and SARS PLpro yeast -2%.
CC(=O)Nc1ccc(-n2c(C)ccc2C)cc1 was read as Pf growth 96h -8%, Pf growth 48h inconclusive, AMA1-RON2 inh -5%, HCV inhibitor 2% and SARS PLpro yeast 2%.
Screening CCOC(=O)c1nc2c(ccc3ccccc32)cc1C returned Pf growth 96h 44%, Pf growth 48h 39%, AMA1-RON2 inh 7%, NS1 function inh -11%, HCV inhibitor inconclusive and SARS PLpro yeast 0%.
Screening CC1=NN(c2ccccc2)C(=O)C1c1ccccc1 (stereo unspecified) returned Pf growth 96h inconclusive, Pf growth 48h -19%, AMA1-RON2 inh -13%, NS1 function inh 5%, HCV inhibitor -2% and SARS PLpro yeast 14µM*.
COc1ccc(N=Nc2n(C)c3ccccc3[n+]2C)cc1 was read as Pf growth 96h 0.52µM*, Pf growth 48h 0.74µM*, NS1 function inh -81% and SARS PLpro yeast -3%.
Screening COc1ccccc1NC(=O)CNc1ccc(F)c(Cl)c1 returned Pf growth 96h 15µM*, Pf growth 48h inconclusive, AMA1-RON2 inh -7%, NS1 function inh -14%, HCV inhibitor 11% and SARS PLpro yeast -3%.
Screening CCOC(=O)c1[nH]c(C)c(C(=O)NC2CCCC2)c1C returned Pf growth 96h -4%, AMA1-RON2 inh -7%, NS1 function inh 2%, HCV inhibitor 4% and SARS PLpro yeast -4%.
Screening O=C(C1CCCN(S(=O)(=O)c2ccc(Br)s2)C1)N1CCN(c2ccccc2)CC1 (stereo unspecified) returned Pf growth 96h -8%, Pf growth 48h 8.3µM*, AMA1-RON2 inh inconclusive, NS1 function inh 1%, HCV inhibitor 10µM* and SARS PLpro yeast -2%.
For Cc1cc(C)cc(OC(=O)c2cccnc2)c1 the results were Pf growth 96h inconclusive, Pf growth 48h -13%, AMA1-RON2 inh 0%, NS1 function inh -2%, HCV inhibitor 12% and SARS PLpro yeast 1%.
For CCN(C[C@H]1N[C@@](CC)(C(=O)OC)[C@H]2C(=O)N(C)C(=O)[C@@H]12)C(=O)Nc1ccc(OC)cc1 the results were AMA1-RON2 inh 6%, HCV inhibitor -55% and SARS PLpro yeast 1%.
CCN1CCCC1CN=Cc1c(O)n(-c2ccccc2)c(=O)c2ccccc12 (stereo unspecified) was read as Pf growth 96h 5%[5.75 µM], Pf growth 48h 3.7µM*, AMA1-RON2 inh -1%, NS1 function inh 5%, HCV inhibitor -27% and SARS PLpro yeast 3%.
